In the supplement of paper PMC10849652:
Targets with a hit are over-represented here; the source holds about 7,900 in all. About 0.6% of all pairs of compound and target were hits. A number with no mark means an inactive call.

Compound: CNCc1ccc(-c2[nH]c3cc(F)cc4c3c2CCNC4=O)cc1 [rucaparib]
Assay: log2 fold change, soluble protein after heating vs DMSO (PISA); higher = thermal stabilisation; K562 cells, 10 uM, 30 min; active = over 0.2 and 3.5 SD of the protein, either way, in both replicates (recomputed)
How it was run: (§1)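 Aliquots of K562 cells (2×10^6 cells/mL) treated with 10 μM compound for 30 min were heated for 3 min over 48°C-58°C. After pooling and extraction in PBS with 0.5% NP-40 at 4°C, soluble protein from a 21,000xg, 90 min spin was quantified by TMTpro 16plex LC-MS/MS with channel sums equalised. Thermal stability is expressed against control samples, from duplicates, as a log2 fold change.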

UniProt Q8TE73, sequence (Q8TE73 whole entry, looked up): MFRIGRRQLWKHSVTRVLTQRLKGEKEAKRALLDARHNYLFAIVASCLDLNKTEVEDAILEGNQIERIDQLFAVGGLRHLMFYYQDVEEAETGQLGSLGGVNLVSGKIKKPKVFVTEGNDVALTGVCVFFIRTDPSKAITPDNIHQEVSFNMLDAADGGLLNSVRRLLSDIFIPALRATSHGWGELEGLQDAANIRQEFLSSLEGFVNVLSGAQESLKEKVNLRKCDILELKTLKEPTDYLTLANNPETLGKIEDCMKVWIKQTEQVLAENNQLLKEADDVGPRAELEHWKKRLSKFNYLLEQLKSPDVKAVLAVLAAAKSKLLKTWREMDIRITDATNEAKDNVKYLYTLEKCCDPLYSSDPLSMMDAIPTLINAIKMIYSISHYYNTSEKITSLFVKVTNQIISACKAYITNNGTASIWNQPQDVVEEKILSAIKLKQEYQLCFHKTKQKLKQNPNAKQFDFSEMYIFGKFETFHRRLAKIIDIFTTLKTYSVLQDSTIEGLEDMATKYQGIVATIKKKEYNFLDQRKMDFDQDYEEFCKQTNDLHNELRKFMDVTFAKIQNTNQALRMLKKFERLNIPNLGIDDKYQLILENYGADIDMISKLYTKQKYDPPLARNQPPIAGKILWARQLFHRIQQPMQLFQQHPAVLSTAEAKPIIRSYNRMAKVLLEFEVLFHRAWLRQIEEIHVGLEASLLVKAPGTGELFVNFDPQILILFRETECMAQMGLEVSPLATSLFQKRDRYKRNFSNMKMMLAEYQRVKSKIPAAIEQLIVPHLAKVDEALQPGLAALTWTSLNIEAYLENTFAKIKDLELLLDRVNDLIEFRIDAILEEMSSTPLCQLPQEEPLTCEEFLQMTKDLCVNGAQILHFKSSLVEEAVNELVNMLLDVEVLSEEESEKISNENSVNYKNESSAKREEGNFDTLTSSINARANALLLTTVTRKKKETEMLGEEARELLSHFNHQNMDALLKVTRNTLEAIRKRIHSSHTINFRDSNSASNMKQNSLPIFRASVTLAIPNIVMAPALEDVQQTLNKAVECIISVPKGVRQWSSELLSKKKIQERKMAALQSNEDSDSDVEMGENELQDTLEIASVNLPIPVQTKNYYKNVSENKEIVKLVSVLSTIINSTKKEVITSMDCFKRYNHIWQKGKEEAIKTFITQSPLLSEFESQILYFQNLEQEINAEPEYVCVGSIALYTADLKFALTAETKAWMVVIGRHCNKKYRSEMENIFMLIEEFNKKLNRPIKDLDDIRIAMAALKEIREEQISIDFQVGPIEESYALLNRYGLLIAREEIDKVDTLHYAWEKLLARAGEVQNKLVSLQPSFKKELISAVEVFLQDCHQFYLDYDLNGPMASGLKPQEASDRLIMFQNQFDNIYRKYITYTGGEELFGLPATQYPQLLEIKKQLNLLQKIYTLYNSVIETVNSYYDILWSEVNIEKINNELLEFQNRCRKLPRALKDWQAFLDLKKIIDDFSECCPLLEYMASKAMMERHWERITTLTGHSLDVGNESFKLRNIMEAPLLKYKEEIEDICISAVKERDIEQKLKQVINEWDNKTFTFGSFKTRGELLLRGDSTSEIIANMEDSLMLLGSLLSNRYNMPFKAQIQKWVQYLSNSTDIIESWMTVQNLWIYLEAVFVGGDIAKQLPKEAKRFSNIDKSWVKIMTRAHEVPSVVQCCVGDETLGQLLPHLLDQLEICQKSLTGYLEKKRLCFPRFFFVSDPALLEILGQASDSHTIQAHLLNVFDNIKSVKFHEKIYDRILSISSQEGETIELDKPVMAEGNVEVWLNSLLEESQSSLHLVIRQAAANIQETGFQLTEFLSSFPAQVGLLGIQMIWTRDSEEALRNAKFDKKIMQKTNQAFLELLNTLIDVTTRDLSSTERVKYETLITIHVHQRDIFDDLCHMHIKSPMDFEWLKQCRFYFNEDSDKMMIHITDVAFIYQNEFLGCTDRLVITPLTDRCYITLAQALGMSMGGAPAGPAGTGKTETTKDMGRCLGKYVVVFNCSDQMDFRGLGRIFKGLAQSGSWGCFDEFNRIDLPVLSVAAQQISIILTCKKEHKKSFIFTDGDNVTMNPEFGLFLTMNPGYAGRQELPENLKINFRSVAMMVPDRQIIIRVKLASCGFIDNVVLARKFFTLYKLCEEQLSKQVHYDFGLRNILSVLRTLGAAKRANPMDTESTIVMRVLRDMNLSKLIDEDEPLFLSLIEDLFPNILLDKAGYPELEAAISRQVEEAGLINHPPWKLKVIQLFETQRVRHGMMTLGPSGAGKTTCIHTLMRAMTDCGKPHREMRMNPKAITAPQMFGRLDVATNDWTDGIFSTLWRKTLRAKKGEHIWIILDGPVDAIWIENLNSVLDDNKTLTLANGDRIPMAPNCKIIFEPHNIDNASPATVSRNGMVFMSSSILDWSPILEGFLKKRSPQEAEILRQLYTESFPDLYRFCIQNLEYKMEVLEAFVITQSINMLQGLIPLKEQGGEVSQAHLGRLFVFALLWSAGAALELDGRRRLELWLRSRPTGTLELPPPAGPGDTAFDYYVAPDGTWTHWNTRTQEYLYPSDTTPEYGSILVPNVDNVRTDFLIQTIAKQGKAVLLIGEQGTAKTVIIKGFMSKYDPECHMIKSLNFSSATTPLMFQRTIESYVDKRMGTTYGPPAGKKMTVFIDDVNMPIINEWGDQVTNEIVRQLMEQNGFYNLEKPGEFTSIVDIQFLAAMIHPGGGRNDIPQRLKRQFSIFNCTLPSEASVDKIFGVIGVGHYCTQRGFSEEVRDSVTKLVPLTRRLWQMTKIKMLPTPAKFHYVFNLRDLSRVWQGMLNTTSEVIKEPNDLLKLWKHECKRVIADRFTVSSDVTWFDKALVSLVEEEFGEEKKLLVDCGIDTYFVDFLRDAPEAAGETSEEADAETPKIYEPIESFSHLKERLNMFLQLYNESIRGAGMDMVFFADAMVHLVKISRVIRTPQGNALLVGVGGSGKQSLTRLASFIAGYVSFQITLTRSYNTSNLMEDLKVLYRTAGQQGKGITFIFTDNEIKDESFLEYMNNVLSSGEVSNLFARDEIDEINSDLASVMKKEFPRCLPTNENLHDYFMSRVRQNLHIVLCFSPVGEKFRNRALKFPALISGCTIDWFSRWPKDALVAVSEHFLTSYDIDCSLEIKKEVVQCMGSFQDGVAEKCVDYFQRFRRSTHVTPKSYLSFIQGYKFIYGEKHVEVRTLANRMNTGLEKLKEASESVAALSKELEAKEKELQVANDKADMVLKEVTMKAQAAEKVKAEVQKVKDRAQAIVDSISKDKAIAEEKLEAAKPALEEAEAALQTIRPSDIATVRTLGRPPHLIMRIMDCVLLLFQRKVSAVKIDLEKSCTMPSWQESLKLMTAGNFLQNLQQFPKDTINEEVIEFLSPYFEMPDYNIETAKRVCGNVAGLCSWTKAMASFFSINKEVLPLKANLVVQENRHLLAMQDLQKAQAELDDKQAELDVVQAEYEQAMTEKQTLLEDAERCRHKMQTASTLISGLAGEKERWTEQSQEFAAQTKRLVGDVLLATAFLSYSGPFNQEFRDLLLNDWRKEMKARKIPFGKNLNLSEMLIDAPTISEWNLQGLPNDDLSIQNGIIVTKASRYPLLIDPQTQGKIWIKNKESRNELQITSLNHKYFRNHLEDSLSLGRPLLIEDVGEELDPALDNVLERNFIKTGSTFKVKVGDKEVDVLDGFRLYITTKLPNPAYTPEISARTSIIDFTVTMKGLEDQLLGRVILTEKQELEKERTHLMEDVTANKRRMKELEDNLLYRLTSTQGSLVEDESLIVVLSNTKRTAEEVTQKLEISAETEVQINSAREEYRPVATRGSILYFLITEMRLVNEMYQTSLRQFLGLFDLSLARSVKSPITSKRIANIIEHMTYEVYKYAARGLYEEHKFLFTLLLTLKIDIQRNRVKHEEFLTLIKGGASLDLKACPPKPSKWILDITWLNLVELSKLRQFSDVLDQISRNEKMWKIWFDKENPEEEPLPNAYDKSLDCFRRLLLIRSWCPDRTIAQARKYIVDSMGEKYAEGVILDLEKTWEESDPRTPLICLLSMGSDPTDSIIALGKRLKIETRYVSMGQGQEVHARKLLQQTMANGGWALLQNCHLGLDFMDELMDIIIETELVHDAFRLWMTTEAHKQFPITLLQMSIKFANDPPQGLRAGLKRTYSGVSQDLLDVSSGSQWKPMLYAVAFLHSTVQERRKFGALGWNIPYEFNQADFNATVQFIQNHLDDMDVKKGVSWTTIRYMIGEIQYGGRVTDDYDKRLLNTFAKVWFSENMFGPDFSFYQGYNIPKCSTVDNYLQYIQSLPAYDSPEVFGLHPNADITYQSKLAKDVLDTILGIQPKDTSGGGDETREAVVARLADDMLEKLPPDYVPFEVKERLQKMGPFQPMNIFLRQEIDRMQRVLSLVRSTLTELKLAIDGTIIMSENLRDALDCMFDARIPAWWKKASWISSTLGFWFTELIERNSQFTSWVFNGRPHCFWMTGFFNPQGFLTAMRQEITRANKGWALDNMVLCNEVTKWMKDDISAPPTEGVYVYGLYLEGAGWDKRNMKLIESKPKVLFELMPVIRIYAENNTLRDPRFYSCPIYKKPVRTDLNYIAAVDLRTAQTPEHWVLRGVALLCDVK
UniProt Q8TCE6, sequence (Q8TCE6 whole entry, looked up): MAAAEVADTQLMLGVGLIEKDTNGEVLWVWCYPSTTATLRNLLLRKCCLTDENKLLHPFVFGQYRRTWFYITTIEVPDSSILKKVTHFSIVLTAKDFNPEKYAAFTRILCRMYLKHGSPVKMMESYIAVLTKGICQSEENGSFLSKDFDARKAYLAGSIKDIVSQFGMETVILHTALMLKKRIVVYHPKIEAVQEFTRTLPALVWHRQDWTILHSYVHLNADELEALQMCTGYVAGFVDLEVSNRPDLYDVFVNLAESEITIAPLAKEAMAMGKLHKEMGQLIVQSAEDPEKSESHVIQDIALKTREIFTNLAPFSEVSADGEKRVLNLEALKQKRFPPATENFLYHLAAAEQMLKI
UniProt O60888, sequence (O60888 whole entry, looked up): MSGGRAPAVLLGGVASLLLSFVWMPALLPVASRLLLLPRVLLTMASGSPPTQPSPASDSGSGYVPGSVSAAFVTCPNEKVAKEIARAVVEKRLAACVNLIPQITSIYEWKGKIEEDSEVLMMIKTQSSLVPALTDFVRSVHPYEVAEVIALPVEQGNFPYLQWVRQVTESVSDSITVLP

Row | Target | log2 fold change
1 | CTNNB1 (UniProt P35222) | -0.145
2 | DENND10 (UniProt Q8TCE6) | -0.065
3 | EXOSC10 (UniProt Q01780) | 0.101
4 | EXOC4 (UniProt Q96A65) | 0.183
5 | DEGS1 (UniProt O15121) | 0.002
6 | DDX27 (UniProt Q96GQ7) | 0.255
7 | EDC4 (UniProt Q6P2E9) | -0.012
8 | CTSV (UniProt O60911) | -0.056
9 | CYB561A3 isoform 2 (UniProt Q8NBI2) | 0.395 (active)
10 | ERLIN2 (UniProt O94905) | 0.033
11 | DPYSL2 (UniProt Q16555) | 0.015
12 | ELAC1 (UniProt Q9H777) | 0.153
13 | FAM50A (UniProt Q14320) | -0.027
14 | FAM118A (UniProt Q9NWS6) | 0.29
15 | DIP2A (UniProt Q14689) | 0.1
16 | DNAJC24 (UniProt Q6P3W2) | 0.059
17 | DHRS13 (UniProt Q6UX07) | 0.188
18 | FAM193B (UniProt Q96PV7) | 0.19

Row | Target | log2 fold change
19 | ECPAS (UniProt Q5VYK3) | 0.09
20 | DMAC1 (UniProt Q96GE9) | -0.124
21 | ELF1 (UniProt P32519) | -0.301
22 | DNAH10 (UniProt Q8IVF4) | -0.044
23 | DOCK8 (UniProt Q8NF50) | 0.044
24 | ERCC6 (UniProt Q03468) | 0
25 | ETNK1 (UniProt Q9HBU6) | 0.295 (active)
26 | DYNC1I2 isoform 5 (UniProt Q13409) | -0.006
27 | CUX1 isoform 3 (UniProt P39880) | 0.037
28 | CWF19L2 (UniProt Q2TBE0) | 0.102
29 | EIF2S3 (UniProt P41091) | 0.124
30 | CUTA isoform 2 (UniProt O60888) | -0.035
31 | DNAH5 (UniProt Q8TE73) | -0.071
32 | EPHX2 (UniProt P34913) | 0.002
33 | ELOVL5 isoform 2 (UniProt Q9NYP7) | -0.026
34 | DAXX (UniProt Q9UER7) | 0.048
35 | CTSS (UniProt P25774) | 0.258

Compound: CNc1nc(-c2ccc3c(N)n[nH]c3c2)cc(N2C[C@@H](C(=O)NC3CCCCC3)CC[C@H]2C)n1
Assay: as above
How it was run: as §1

Row | Target | log2 fold change
36 | CTNNB1 (UniProt P35222) | -0.025
37 | DENND10 (UniProt Q8TCE6) | -0.035
38 | EXOSC10 (UniProt Q01780) | 0.022
39 | EXOC4 (UniProt Q96A65) | 0.015
40 | DEGS1 (UniProt O15121) | 0.029
41 | DDX27 (UniProt Q96GQ7) | -0.017
42 | EDC4 (UniProt Q6P2E9) | -0.099
43 | CTSV (UniProt O60911) | 0.062
44 | CYB561A3 isoform 2 (UniProt Q8NBI2) | -0.068
45 | DCP2 (UniProt Q8IU60) | -0.153
46 | ERLIN2 (UniProt O94905) | -0.005
47 | DPYSL2 (UniProt Q16555) | -0.032
48 | ELAC1 (UniProt Q9H777) | 0.049
49 | FAM50A (UniProt Q14320) | 0.08
50 | FAM118A (UniProt Q9NWS6) | 0.068
51 | DIP2A (UniProt Q14689) | -0.009
52 | DNAJC24 (UniProt Q6P3W2) | -0.351 (active)
53 | EZH2 isoform 2 (UniProt Q15910) | 0.217
54 | DHRS13 (UniProt Q6UX07) | 0.174
55 | FAM193B (UniProt Q96PV7) | 0.096

Row | Target | log2 fold change
56 | ECPAS (UniProt Q5VYK3) | 0.027
57 | DMAC1 (UniProt Q96GE9) | 0.005
58 | ELF1 (UniProt P32519) | -0.03
59 | DNAH10 (UniProt Q8IVF4) | 0.062
60 | DOCK8 (UniProt Q8NF50) | -0.06
61 | ERCC6 (UniProt Q03468) | -0.085
62 | ETNK1 (UniProt Q9HBU6) | -0.039
63 | DYNC1I2 isoform 5 (UniProt Q13409) | -0.005
64 | CUX1 isoform 3 (UniProt P39880) | -0.062
65 | CWF19L2 (UniProt Q2TBE0) | -0.014
66 | EIF2S3 (UniProt P41091) | 0.033
67 | CUTA isoform 2 (UniProt O60888) | 0.034
68 | EIF2AK1 (UniProt Q9BQI3) | -0.09
69 | DNAH5 (UniProt Q8TE73) | -0.099
70 | EPHX2 (UniProt P34913) | 0.216
71 | EDEM2 (UniProt Q9BV94) | 0.079
72 | ELOVL5 isoform 2 (UniProt Q9NYP7) | -0.135
73 | DAXX (UniProt Q9UER7) | 0.018
74 | CTSS (UniProt P25774) | 0.134
